Source: PubChem BioAssay
A selection: hits, their analogues and other compounds. The true share with any hit is near 19%.
TDP1 cell noCPT = qHTS for Inhibitors of human tyrosyl-DNA phosphodiesterase 1 (TDP1): qHTS in cells in absence of CPT; DT40 Tdp1-/- hTDP1 cells, no CPT, ATP luminescence, 48 h; Potency, µM (top dose mostly 46.2 µM), for the others: at the highest dose activity change, negative = growth inhibition, most hits filed as inhibitors; 420,000 tested, 15% active; AID 686978, 2013; note: potency is the fitted concentration of half-maximal effect; nearly all actives have a fitted effect of over 55% in size
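Camptothecin absent (DMSO only). Human TDP1-complemented DT40 knockout cells, 400 cells/well, 37 °C for minimum 48 hr; ATP measured via CellTiter-Glo, 30 min dark incubation, luminescence.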
IL-1B inflam inh = qHTS for Inhibitors of Inflammasome Signaling: IL-1-beta AlphaLISA Primary Screen; THP-1 LPS/ATP IL-1B secretion, AlphaLISA, 16 h; active compounds read low; activity change, % at 57.5 µM; 360,000 tested, 4.7% active; AID 743279, 2014; in the data active = activity change below about -50%; inconclusive = mostly about -30% to -49%
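THP-1 cells pretreated 1 hr with compounds (up to 57.5 uM final), then stimulated with LPS (250 ng/mL final) plus ATP (1.25 mM final); secreted IL-1B measured by AlphaLISA after 16 hr, decreased signal indicating inhibition.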
DT40 TDP1 CPT = qHTS for Inhibitors of human tyrosyl-DNA phosphodiesterase 1 (TDP1): qHTS in cells in presence of CPT; Potency, µM (top dose mostly 46.2 µM), for the others: at the top dose activity change, negative = growth inhibition, most hits filed as inhibitors; AID 686979, 2013; chicken DT40 Tdp1-/-;hTDP1 cells + 20 nM CPT, ATP luminescence, 48 h; 420,000 tested, 12% active; note: potency is the fitted concentration of half-maximal effect; nearly all actives have a fitted effect of over 55% in size
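Chicken DT40 Tdp1-/- cells complemented with human TDP1, 400 cells/well, exposed to compounds plus 20 nM camptothecin for at least 48 h at 37 C; viability read as ATP content by CellTiter-Glo luminescence.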
HT1080 IDH1KD tx = qHTS for induction of synthetic lethality in tumor cells producing 2HG: qHTS for the HT-1080-IDH1KD cell line | HT-1080 IDH1 knockdown viability, ATP luminescence, 48 h | 360,000 tested, 2% active | AID 686971, 2013 | Potency, µM (titrated, usually from 46.1 µM), for inactives: top-dose activity, negative = toxicity, usual class: cytotoxic;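 note: potency is the fitted concentration of half-maximal effect; 0% = DMSO wells and -100% = cell-free medium wells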
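Using the IDH1-knockdown HT-1080 line run in the same batch and compound series as the NT line, viability after 48 h at 37 °C was determined by CellTiter-Glo luminescence and expressed as % activity.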
HT1080NT lethal = qHTS for induction of synthetic lethality in tumor cells producing 2HG: qHTS for the HT-1080-NT fibrosarcoma cell line. HT-1080-NT fibrosarcoma viability, CellTiter-Glo ATP luminescence, 48 h. Potency, µM (doses to about 46.1 µM), for inactives: top-dose activity, negative = less viability, actives largely listed as cytotoxic. 360,000 tested, 1.6% active. AID 686970, 2013;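 note: NT is the 2HG producing partner of a matched IDH1 knockdown line; potency is the fitted concentration of half-maximal effect; 0% = DMSO-treated cells and -100% = media-only wells without cells; nearly all actives have a fitted effect of over 55% in size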
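A 48-hour cytotoxicity screen used HT-1080-NT cells plated 2 hours before compound delivery. ATP-based CellTiter-Glo luminescence measured viability, normalized to DMSO and no-cell controls.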
Starred values were filed as active, the others as inactive; ? = inconclusive; / = not tested or not shown; [ ] = another dose, or the depositor's remark. Unless noted, calls come from the whole dose curve; as a rule, active = well fitted curve in the direction sought with a large enough effect; inconclusive = small, poorly fitted or top-dose-only effect, or another doubt; inactive = no such curve, though single readings can be large; an effect the other way counts as inactive or inconclusive. Unless noted, % is set by controls: 0 for no effect and ±100 for the full control effect.

SMILES	TDP1 cell noCPT	IL-1B inflam inh	DT40 TDP1 CPT	HT1080 IDH1KD tx	HT1080NT lethal
Cc1ncc(CO)c2c1Oc1nc(-c3ccc(F)cc3)nc(SCc3ccc(F)cc3Cl)c1C2	-8%	/	17%	/	/
COC(=O)C1=C(C)N(CC2CC2)C(=NCc2cccc(C(F)(F)F)c2)N[C@H]1c1ccccc1	12µM*	-58*	10µM*	-7%	-19%
COc1cccc(/C=C/C(=O)OCC(=O)Nc2nnc(-c3ccccc3)o2)c1	-3%	22	-4%	?	-28%
Cc1cc(C)n2c(Nc3cccc(C(F)(F)F)c3)c(-c3ccsc3)nc2n1	16µM*	/	16µM*	/	/
CN1C(=O)/C(=C/c2ccccc2Cl)Sc2ccc(C(=O)N3CCCC3)cc21	26µM*	-11	?	0%	-1%
COc1ccc(C(CNC(=O)c2ccc(OCc3ccccc3)cc2)N2CCOCC2)cc1 (stereo unspecified)	-18%	-21	?	-10%	6%
CCOc1cc(C(=O)N/N=C\c2cn(CC)nc2C)cc(OCC)c1OCC	-21%	23	16%	-15%	-19%
Cc1noc(C)c1C(=O)Nc1ccc(F)cc1F	-5%	-7	-2%	5%[9.24 µM]	20%
CN(C)/C=N/c1cnc(C(=O)c2ccc(Cl)cc2)n1C	?	-15	-5%	7%	-1%
CCc1cccc(NC(=O)c2cc3c(=O)n(Cc4ccc(OC)cc4)ccc3nc2C)c1	15µM*	/	?	/	/
CCOC(=O)C1=C(COC(=O)c2ccc(Br)c(S(=O)(=O)N3CCOCC3)c2)NC(=O)NC1C (stereo unspecified)	8%	-18	?	-7%	-7%
COc1ccc(S(=O)(=O)N(CC(=O)NCCSc2ccccn2)c2ccccc2)cc1	?	17	?	0%	-17%
Cc1nn(Cc2ccccc2)c(C)c1NC(=O)CSc1nc(C2CC2)nc2c1cnn2-c1ccccc1	16µM*	4	16µM*	7%	1%
NC(N)=NS(=O)(=O)c1ccc(NC(=S)NC(=O)Cc2ccc(Cl)cc2)cc1	0%	30	5%	-1%	0%
O=C(Cn1c(-c2cscn2)nc2ccccc21)Nc1ccccc1F	?	-5	7.9µM*	?	-7%
Cc1cc(N2CCN(c3ccccc3)CC2)n2ncnc2n1	?	1	-22%	-3%	1%
CC(C)Nc1cc(N2CCCC2)ccc1[N+](=O)[O-]	-16%	-2	?	0%	0%
COc1ccc(OC)c(CN2CCN(C(=O)c3ccc(S(=O)(=O)Nc4ccccc4F)cc3)CC2)c1	?	25	?	-7%	1%
CCOC(=O)C1(C)CCCN1C(=O)c1ccc(F)c(Cl)c1 (stereo unspecified)	?	18	?	4%	21%
CC(C)CCCN1C(N(C)C)=NC[C@@H]1Cc1ccccc1	21µM*	-14	21µM*	-18%	-15%
CC(=O)c1c(C)n(-c2ccc(C)cc2)c2ccc(OC(=O)COc3ccccc3)cc12	7.3µM*	/	6.5µM*	/	/
COC(=O)c1sccc1NC(=O)c1cc(-c2ccc(C)cc2C)nc2ccccc12	?	11	?	8%	28%
CC1CCc2c(sc(NC(=O)CCc3nc4ccccc4c(=O)[nH]3)c2C#N)C1 (stereo unspecified)	18µM*	13	16µM*	1%	0%
Cc1ccc(S(=O)(=O)N(CC2CO2)c2ccccc2[N+](=O)[O-])cc1 (stereo unspecified)	?	?	12µM*	-17%	-29%
O=C(Nc1ccc(Oc2cccc(C(F)(F)F)c2)nc1)c1ccccc1	13µM*	-4	-29%	-12%	?
